Where a name gives a salt, the structure may show the parent alone.
How the values were obtained:
[1] = system: S. cerevisiae SK1 pCDA2-eGFP (USY613), sporulating; assay: CDA2-GFP sporulation assay sensitivity score (z-score vs DMSO controls); higher = stronger inhibition of sporulation, active = hit call of the paper;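 note: active if sensitivity score above 5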
[2] = system: S. cerevisiae NKY1551 his4x/his4B, sporulating; assay: HIS4 meiotic recombination assay sensitivity score (z-score vs DMSO controls); higher = stronger inhibition of sporulation/recombination, active = hit call of the paper;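 note: active if sensitivity score above 5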
[3] = system: S. cerevisiae AD1-9 (efflux-pump deficient), vegetative growth in YPD; assay: growth sensitivity score (doubling time z-score vs DMSO controls); higher = slower growth, strongly negative scores also mark growth inhibition (complete suppression), active = hit call of the paper
Outline: (§1)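 Rich medium in microtiter plates was seeded with Saccharomyces cerevisiae strains BY4741 and AD1-9 at an OD600 of 0.065, and compounds were added as a 1:100 dilution of DMSO stock. A Tecan GENios reader recorded optical density every 15 min for 24 hours, with eight solvent-only wells in each experiment. Average doubling time was the time to reach a set generation point divided by generation number. The growth sensitivity score was the compound mean minus the solvent-only mean, divided by the solvent-only standard deviation.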

[4] = system: S. cerevisiae BY4741 (wild-type), vegetative growth in YPD; assay: as above
Outline: as §1

SMILES | CDA2-GFP sporulation assay sensitivity score [1] | HIS4 meiotic recombination assay sensitivity score [2] | growth sensitivity score [3] | growth sensitivity score [4]
CC(Cc1ccccc1)(NC(=O)CN)c1ccccc1 (centres undefined) [Remacemide] (stock concentration (mM, diluted 1:100): 10) | 2.76 (inactive) | -1.04 (inactive) | 4.61 (active) | -0.78 (inactive)
Cc1ccnc2c1NC(=O)c1cccnc1N2C1CC1 [Viramune] (stock concentration (mM, diluted 1:100): 10) | -3.55 (inactive) | 0.21 (inactive) | -1.4 (inactive) | -1.29 (inactive)
CCN(CC)C(=O)C1(c2ccccc2)CC1CN (centres undefined) [Milnacipran] (stock concentration (mM, diluted 1:100): 10) | 2.47 (inactive) | -0.19 (inactive) | -0.1 (inactive) | -0.02 (inactive)
CC[C@H](C)C(=O)O[C@H]1C[C@H](O)C=C2C=C[C@H](C)[C@H](CC[C@@H](O)C[C@@H](O)CC(=O)O)[C@H]21 [Pravastatin sodium] (stock concentration (mM, diluted 1:100): 9.5) | -1.3 (inactive) | -0.46 (inactive) | 13.6 (active) | 0.4 (inactive)
CCCc1c(OCCCCc2nnn[nH]2)ccc(C(C)=O)c1O (stock concentration (mM, diluted 1:100): 10) | -1.99 (inactive) | -2.23 (inactive) | 5.49 (active) | 1.14 (inactive)
COc1cc(C(=O)NC2CCCNC2)cc(OC)c1OC (centres undefined) [Troxipide] (stock concentration (mM, diluted 1:100): 10.1) | -0.11 (inactive) | -0.27 (inactive) | -0.49 (inactive) | 0.38 (inactive)
CN(C)CCc1c[nH]c2ccc(Cn3cncn3)cc12 [Rizatriptan benzoate] (stock concentration (mM, diluted 1:100): 10) | -0.91 (inactive) | -0.35 (inactive) | -1.17 (inactive) | -0.18 (inactive)
CCCCC(=O)N(Cc1ccc(-c2ccccc2-c2nnn[nH]2)cc1)[C@H](C(=O)O)C(C)C [Valsartan] (stock concentration (mM, diluted 1:100): 10) | 0.42 (inactive) | -0.5 (inactive) | -1.81 (inactive) | -1.05 (inactive)
COc1ccc2[nH]c([S+]([O-])Cc3ncc(C)c(OC)c3C)nc2c1 (centres undefined) [Omeprazole] (stock concentration (mM, diluted 1:100): 10) | 6.11 (inactive) | -1.05 (inactive) | -3.25 | 0.39 (inactive)
OCc1cccnc1 [3-Pyridinemethanol] (stock concentration (mM, diluted 1:100): 10) | 2.69 (inactive) | 0.73 (inactive) | 0.78 (inactive) | -1.12 (inactive)
CN1CCCC(n2nc(Cc3ccc(Cl)cc3)c3ccccc3c2=O)CC1 (centres undefined) [Azelastine hydrochloride] (stock concentration (mM, diluted 1:100): 9.1) | 0.63 (inactive) | 10.7 (active) | 11 (active) | 0.19 (inactive)
NNCCc1ccccc1 [Phenelzine sulfate salt] (stock concentration (mM, diluted 1:100): 10) | 1.83 (inactive) | -3.78 (inactive) | -0.66 (inactive) | 0.3 (inactive)
COc1cccc2c1C(=O)c1c(O)c3c(c(O)c1C2=O)C[C@@](O)(C(=O)CO)C[C@@H]3O[C@H]1C[C@H](N)[C@H](O)[C@H](C)O1 [Doxorubicin hydrochloride] (stock concentration (mM, diluted 1:100): 9.4) | 0.3 (inactive) | -0.73 (inactive) | 83.6 (active) | 51 (active)
O=C(c1ccccc1)c1ccc2n1CCC2C(=O)O (centres undefined) [Toradol] (stock concentration (mM, diluted 1:100): 6.8) | -1.05 (inactive) | -1.15 (inactive) | 0.21 (inactive) | 0.91 (inactive)
Cc1occc(=O)c1O [Maltol] (stock concentration (mM, diluted 1:100): 10) | 1.2 (inactive) | 0.46 (inactive) | -1.16 (inactive) | -0.74 (inactive)
CNNCc1ccc(C(=O)NC(C)C)cc1 [Procarbazine hydrochloride] (stock concentration (mM, diluted 1:100): 8.6) | -0.1 (inactive) | -1.19 (inactive) | -0.84 (inactive) | 0.69 (inactive)

Reference: the supplement of paper PMC3414501
